{"source": "paper PMC12820563", "about": "“FoxP3 forms a head-to-head dimer in vivo and stabilizes its multimerization on adjacent microsatellites”", "note": "Whole data set: some 16,000 sequences, median “rpm ratio (pull-down/input)” near 0.5, cut for the highest 2% near 5.5. The entries come from a sample that favours the highest values as a whole.", "data": [{"target": "T1, MBP-FoxP3dN (Mus musculus, UniProt Q99JB6 188-423)", "T1 sequence": "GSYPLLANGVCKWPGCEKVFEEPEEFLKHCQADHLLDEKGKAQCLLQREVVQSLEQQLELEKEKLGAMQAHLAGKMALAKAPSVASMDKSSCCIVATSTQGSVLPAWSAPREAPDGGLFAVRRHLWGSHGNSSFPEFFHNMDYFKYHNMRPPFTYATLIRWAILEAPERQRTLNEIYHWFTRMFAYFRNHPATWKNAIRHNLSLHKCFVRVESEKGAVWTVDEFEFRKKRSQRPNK", "experiment": "PD-seq (MBP pull-down with sequencing); 20 mM Tris-HCl pH 7.5, 100 mM NaCl, 1.5 mM MgCl2, 0.4 uM protein, 0.1 uM dsDNA library, 30 min, room temperature, amylose pull-down; high values mean tight binding", "conditions": "protein: recombinant; tags: His6-MBP; chain copies: 2; dsDNA, one strand shown", "outline": "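A fragment of mouse FoxP3 or FoxP1 without its N-terminus, carrying a His6-MBP tag and produced in E. coli, was combined at 0.4 µM with a 0.1 µM degenerate double-stranded DNA library filled in with Klenow. The mixture sat for 30 min at room temperature in Tris pH 7.5 buffer containing NaCl and MgCl2. Protein–DNA complexes were captured on amylose resin, washed three times, and the DNA was freed with proteinase K, barcoded by PCR and sequenced on Illumina. Binding is expressed as reads-per-million enrichment of pull-down over input, with replicates pooled.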", "values": [{"sequence": "GATGATTGTTCTCCCAGCTGATGAATTCTGTTAATCGAGTAAACAAATTTTCCTAATCTTTCTGTTCAAGCGCCATCTAC", "binding signal": "1.25 RPM ratio (pull-down/input)"}, {"sequence": "GATGATTGTTCTCCCAGCTGATGAATTGCTAAAATCGAGTAAACAAATTTTCCTAATCTTTCTGTTCAAGCGCCATCTAC", "binding signal": "0.394 RPM ratio (pull-down/input)"}, {"sequence": "GATGATTGTTCTCCCAGCTGATGAATTGCATTCTTCGAGTAAACAAATTTTCCTAATCTTTCTGTTCAAGCGCCATCTAC", "binding signal": "4.62 RPM ratio (pull-down/input)"}, {"sequence": "GATGATTGTTCTCCCAGCTGATGAATTTGGCGACTCGAGTAAACAAATTTTCCTAATCTTTCTGTTCAAGCGCCATCTAC", "binding signal": "1.79 RPM ratio (pull-down/input)"}, {"sequence": "GATGATTGTTCTCCCAGCTGATGAATTCTCCCATTCGAGTAAACAAATTTTCCTAATCTTTCTGTTCAAGCGCCATCTAC", "binding signal": "0.243 RPM ratio (pull-down/input)"}, {"sequence": "GATGATTGTTCTCCCAGCTGATGAATTAGCCTCCTCGAGTAAACAAATTTTCCTAATCTTTCTGTTCAAGCGCCATCTAC", "binding signal": "1.57 RPM ratio (pull-down/input)"}, {"sequence": "GATGATTGTTCTCCCAGCTGATGAATTTATTGTCTCGAGTAAACAAATTTTCCTAATCTTTCTGTTCAAGCGCCATCTAC", "binding signal": "6.72 RPM ratio (pull-down/input)"}, {"sequence": "GATGATTGTTCTCCCAGCTGATGAATTGTAGCATTCGAGTAAACAAATTTTCCTAATCTTTCTGTTCAAGCGCCATCTAC", "binding signal": "5.76 RPM ratio (pull-down/input)"}, {"sequence": "GATGATTGTTCTCCCAGCTGATGAATTGCTTATGTCGAGTAAACAAATTTTCCTAATCTTTCTGTTCAAGCGCCATCTAC", "binding signal": "1.87 RPM ratio (pull-down/input)"}, {"sequence": "GATGATTGTTCTCCCAGCTGATGAATTCGGCAGCTCGAGTAAACAAATTTTCCTAATCTTTCTGTTCAAGCGCCATCTAC", "binding signal": "1.36 RPM ratio (pull-down/input)"}, {"sequence": "GATGATTGTTCTCCCAGCTGATGAATTTAGCCCATCGAGTAAACAAATTTTCCTAATCTTTCTGTTCAAGCGCCATCTAC", "binding signal": "1.28 RPM ratio (pull-down/input)"}, {"sequence": "GATGATTGTTCTCCCAGCTGATGAATTTATTACGTCGAGTAAACAAATTTTCCTAATCTTTCTGTTCAAGCGCCATCTAC", "binding signal": "1.22 RPM ratio (pull-down/input)"}, {"sequence": "GATGATTGTTCTCCCAGCTGATGAATTTTTGTTGTCGAGTAAACAAATTTTCCTAATCTTTCTGTTCAAGCGCCATCTAC", "binding signal": "3.24 RPM ratio (pull-down/input)"}, {"sequence": "GATGATTGTTCTCCCAGCTGATGAATTACGCATGTCGAGTAAACAAATTTTCCTAATCTTTCTGTTCAAGCGCCATCTAC", "binding signal": "6.15 RPM ratio (pull-down/input)"}, {"sequence": "GATGATTGTTCTCCCAGCTGATGAATTTCTGTCCTCGAGTAAACAAATTTTCCTAATCTTTCTGTTCAAGCGCCATCTAC", "binding signal": "0.313 RPM ratio (pull-down/input)"}, {"sequence": "GATGATTGTTCTCCCAGCTGATGAATTTTTTGTTTCGAGTAAACAAATTTTCCTAATCTTTCTGTTCAAGCGCCATCTAC", "binding signal": "0.423 RPM ratio (pull-down/input)"}, {"sequence": "GATGATTGTTCTCCCAGCTGATGAATTATGCCATTCGAGTAAACAAATTTTCCTAATCTTTCTGTTCAAGCGCCATCTAC", "binding signal": "5.9 RPM ratio (pull-down/input)"}, {"sequence": "GATGATTGTTCTCCCAGCTGATGAATTGTTTATATCGAGTAAACAAATTTTCCTAATCTTTCTGTTCAAGCGCCATCTAC", "binding signal": "5.7 RPM ratio (pull-down/input)"}, {"sequence": "GATGATTGTTCTCCCAGCTGATGAATTCCTCGACTCGAGTAAACAAATTTTCCTAATCTTTCTGTTCAAGCGCCATCTAC", "binding signal": "0.213 RPM ratio (pull-down/input)"}, {"sequence": "GATGATTGTTCTCCCAGCTGATGAATTACGCAGCTCGAGTAAACAAATTTTCCTAATCTTTCTGTTCAAGCGCCATCTAC", "binding signal": "1.78 RPM ratio (pull-down/input)"}, {"sequence": "GATGATTGTTCTCCCAGCTGATGAATTGAGTATATCGAGTAAACAAATTTTCCTAATCTTTCTGTTCAAGCGCCATCTAC", "binding signal": "1.7 RPM ratio (pull-down/input)"}, {"sequence": "GATGATTGTTCTCCCAGCTGATGAATTGGGCATTTCGAGTAAACAAATTTTCCTAATCTTTCTGTTCAAGCGCCATCTAC", "binding signal": "5.5 RPM ratio (pull-down/input)"}, {"sequence": "GATGATTGTTCTCCCAGCTGATGAATTTGTTTCCTCGAGTAAACAAATTTTCCTAATCTTTCTGTTCAAGCGCCATCTAC", "binding signal": "5.92 RPM ratio (pull-down/input)"}, {"sequence": "GATGATTGTTCTCCCAGCTGATGAATTGCTGCTCTCGAGTAAACAAATTTTCCTAATCTTTCTGTTCAAGCGCCATCTAC", "binding signal": "0.662 RPM ratio (pull-down/input)"}, {"sequence": "GATGATTGTTCTCCCAGCTGATGAATTATGTCTGTCGAGTAAACAAATTTTCCTAATCTTTCTGTTCAAGCGCCATCTAC", "binding signal": "1.14 RPM ratio (pull-down/input)"}, {"sequence": "GATGATTGTTCTCCCAGCTGATGAATTGAGACACTCGAGTAAACAAATTTTCCTAATCTTTCTGTTCAAGCGCCATCTAC", "binding signal": "1.41 RPM ratio (pull-down/input)"}, {"sequence": "GATGATTGTTCTCCCAGCTGATGAATTCAACACCTCGAGTAAACAAATTTTCCTAATCTTTCTGTTCAAGCGCCATCTAC", "binding signal": "0.553 RPM ratio (pull-down/input)"}, {"sequence": "GATGATTGTTCTCCCAGCTGATGAATTTGTTTGTTCGAGTAAACAAATTTTCCTAATCTTTCTGTTCAAGCGCCATCTAC", "binding signal": "7.56 RPM ratio (pull-down/input)"}, {"sequence": "GATGATTGTTCTCCCAGCTGATGAATTATTGCGATCGAGTAAACAAATTTTCCTAATCTTTCTGTTCAAGCGCCATCTAC", "binding signal": "1.08 RPM ratio (pull-down/input)"}, {"sequence": "GATGATTGTTCTCCCAGCTGATGAATTTACCTCCTCGAGTAAACAAATTTTCCTAATCTTTCTGTTCAAGCGCCATCTAC", "binding signal": "0.573 RPM ratio (pull-down/input)"}, {"sequence": "GATGATTGTTCTCCCAGCTGATGAATTTTTGCACTCGAGTAAACAAATTTTCCTAATCTTTCTGTTCAAGCGCCATCTAC", "binding signal": "0.699 RPM ratio (pull-down/input)"}, {"sequence": "GATGATTGTTCTCCCAGCTGATGAATTGTTTACCTCGAGTAAACAAATTTTCCTAATCTTTCTGTTCAAGCGCCATCTAC", "binding signal": "7.12 RPM ratio (pull-down/input)"}, {"sequence": "GATGATTGTTCTCCCAGCTGATGAATTACGTTGCTCGAGTAAACAAATTTTCCTAATCTTTCTGTTCAAGCGCCATCTAC", "binding signal": "1.14 RPM ratio (pull-down/input)"}, {"sequence": "GATGATTGTTCTCCCAGCTGATGAATTCTCTTGCTCGAGTAAACAAATTTTCCTAATCTTTCTGTTCAAGCGCCATCTAC", "binding signal": "0.273 RPM ratio (pull-down/input)"}]}]}
